Test [1] relates to TRPC4 beta (transient receptor potential cation channel C4), mouse. The experiment in a line: activators of mouse TRPC4 channel, confirmation, cell-based, Fluo4 calcium, HEK293 TRPC4beta/mu-opioid, duplicates, 10 µM (AID 2426;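 active = fluorescence ratio normalized to control raised more than 50% in primary screen plus both repeat runs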). Particulars: Fluo4 calcium fluorescence, at 10 µM; hits give high values.
Test [2] concerns transient receptor potential cation channel C4 beta (TRPC4), mouse. The experiment in a line: activators of mouse TRPC4 channel, confirmation, cell-based, second round, Fluo4, HEK293 TRPC4beta/mu-opioid, 1 µM (AID 2461;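 active = primary screen active and over 50% activation in each of two duplicate runs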). The conditions noted are these: Fluo4 calcium fluorescence, at 1 µM; hits give high values.
Test [3] concerns TRPC4 (transient receptor potential cation channel C4 beta), mouse. The experiment in a line: positive allosteric modulators of mouse TRPC4, confirmation, cell-based, second round, Fluo-4, HEK293 TRPC4beta/mu-opioid, 1 µM (AID 2554;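 active = primary screen hit whose fluorescence ratio, in both repeats, exceeds the weak agonist control mean by 3 SD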). Particulars: DAMGO EC20, Fluo-4 calcium flux, at 1 µM; hits give high values. For orientation: Calcium flux is commonly read through the fluorescence of an indicator in the cells.

Test [4] deals with TRPC4 beta (transient receptor potential cation channel C4), mouse. Kind of test: positive allosteric modulators of mouse TRPC4, confirmation, cell-based, Fluo-4, HEK293 TRPC4beta/mu-opioid (AID 2555;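 active = primary screen hit whose calcium fluorescence ratio, in both repeats, exceeds the weak agonist control mean by 3 SD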). The conditions noted are these: DAMGO EC20, Fluo-4 calcium flux, at 10 µM; hits give high values.
The target in test [5] is Short transient receptor potential channel 4 (Mus musculus) (UniProt Q9QUQ5). Kind of test: inhibitors of mouse TRPC4 channel, confirmation, cell-based, Fluo4, HEK293 TRPC4beta/mu-opioid (AID 2636;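 active = calcium signal cut by more than 3 SD below the full-agonist control yet still positive, in both repeats and the earlier primary screen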). Particulars: DAMGO, Fluo4 calcium flux, at 10 µM; hits give high values.
Sequence of Short transient receptor potential channel 4 (Mus musculus) (Q9QUQ5 whole entry, looked up): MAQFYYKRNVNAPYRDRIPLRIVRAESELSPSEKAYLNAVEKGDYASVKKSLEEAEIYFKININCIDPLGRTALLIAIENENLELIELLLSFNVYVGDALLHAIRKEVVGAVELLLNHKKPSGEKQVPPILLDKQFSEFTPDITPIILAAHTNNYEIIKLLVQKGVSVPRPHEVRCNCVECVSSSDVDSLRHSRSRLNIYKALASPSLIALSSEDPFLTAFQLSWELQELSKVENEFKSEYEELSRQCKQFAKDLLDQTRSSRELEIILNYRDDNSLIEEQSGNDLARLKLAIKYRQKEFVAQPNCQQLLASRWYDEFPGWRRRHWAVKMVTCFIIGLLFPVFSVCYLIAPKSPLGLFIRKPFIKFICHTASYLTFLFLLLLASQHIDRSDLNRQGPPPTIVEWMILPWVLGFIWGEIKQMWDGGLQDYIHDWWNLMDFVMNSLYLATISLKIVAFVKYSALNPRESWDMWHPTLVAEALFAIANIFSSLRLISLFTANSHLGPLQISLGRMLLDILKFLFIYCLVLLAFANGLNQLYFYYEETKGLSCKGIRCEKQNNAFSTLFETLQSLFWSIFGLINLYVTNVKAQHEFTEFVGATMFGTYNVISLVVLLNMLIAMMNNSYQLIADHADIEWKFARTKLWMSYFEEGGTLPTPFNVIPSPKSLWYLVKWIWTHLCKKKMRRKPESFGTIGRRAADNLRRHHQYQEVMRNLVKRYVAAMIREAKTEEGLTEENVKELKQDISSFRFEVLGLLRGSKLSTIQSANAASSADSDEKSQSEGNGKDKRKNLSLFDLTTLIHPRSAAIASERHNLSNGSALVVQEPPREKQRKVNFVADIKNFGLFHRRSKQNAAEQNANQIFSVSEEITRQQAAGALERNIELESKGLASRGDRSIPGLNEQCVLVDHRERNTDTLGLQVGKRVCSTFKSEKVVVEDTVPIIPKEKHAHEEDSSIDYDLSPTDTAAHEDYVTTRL
Test [6] shares this target. The experiment in a line: inhibitors of mouse TRPC4 channel, confirmation, cell-based, second round, Fluo4, HEK293 TRPC4beta/mu-opioid, 1 µM (AID 2637). The conditions noted are these: Fluo4 calcium flux, DAMGO, at 1 µM; hits give high values.
Test [7] has the same target. The experiment in a line: mouse TRPC4 channel activators, dose response, cell-based, HEK293 TRPC4/mu-opioid, Fluo-4 calcium (AID 434937;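 active = primary screen activator hit with a dose response curve and TRPC4 channel activation at any tested dose; inactive = no activation, no dose response, or not a primary hit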).
The target is the same in test [8]. Kind of test: TRPC4 positive allosteric modulators, dose response, cell-based, HEK293 TRPC4/mu-opioid, Fluo-4 calcium, EC20 DAMGO (AID 434941;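 active = earlier screen potentiator hit that boosts the TRPC4 ion channel at some dose, with a dose response; inactive = no potentiation, no dose response, or not a prior hit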;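 note: calcium entry triggered by an EC20 dose of DAMGO at the co-expressed mu-opioid receptor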).
The target is the same in test [9]. The experiment in a line: mouse TRPC4 channel inhibitors, dose response, cell-based, HEK293 TRPC4/mu-opioid, Fluo-4 calcium (AID 434942;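 active = primary screen inhibitor hit that blocks the TRPC4 channel at some tested dose, yielding a dose curve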).
The target in test [10] is Short transient receptor potential channel 6 (Mus musculus) (UniProt Q61143). The experiment in a line: inhibition of mouse TRPC6 channel, confirmation, selectivity assay for TRPC4 inhibitor project, cell-based, HEK293, membrane potential dye, duplicate (AID 434948;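 active = active in primary screen and both duplicates, each dropping signal beyond three positive-control SD with fluorescence still positive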). The conditions noted are these: HEK293 TRPC6, membrane potential dye fluorescence, at 10 µM, stimulated with maximal-effect acetylcholine; hits give high values.
Sequence of Short transient receptor potential channel 6 (Mus musculus) (Q61143 whole entry, looked up): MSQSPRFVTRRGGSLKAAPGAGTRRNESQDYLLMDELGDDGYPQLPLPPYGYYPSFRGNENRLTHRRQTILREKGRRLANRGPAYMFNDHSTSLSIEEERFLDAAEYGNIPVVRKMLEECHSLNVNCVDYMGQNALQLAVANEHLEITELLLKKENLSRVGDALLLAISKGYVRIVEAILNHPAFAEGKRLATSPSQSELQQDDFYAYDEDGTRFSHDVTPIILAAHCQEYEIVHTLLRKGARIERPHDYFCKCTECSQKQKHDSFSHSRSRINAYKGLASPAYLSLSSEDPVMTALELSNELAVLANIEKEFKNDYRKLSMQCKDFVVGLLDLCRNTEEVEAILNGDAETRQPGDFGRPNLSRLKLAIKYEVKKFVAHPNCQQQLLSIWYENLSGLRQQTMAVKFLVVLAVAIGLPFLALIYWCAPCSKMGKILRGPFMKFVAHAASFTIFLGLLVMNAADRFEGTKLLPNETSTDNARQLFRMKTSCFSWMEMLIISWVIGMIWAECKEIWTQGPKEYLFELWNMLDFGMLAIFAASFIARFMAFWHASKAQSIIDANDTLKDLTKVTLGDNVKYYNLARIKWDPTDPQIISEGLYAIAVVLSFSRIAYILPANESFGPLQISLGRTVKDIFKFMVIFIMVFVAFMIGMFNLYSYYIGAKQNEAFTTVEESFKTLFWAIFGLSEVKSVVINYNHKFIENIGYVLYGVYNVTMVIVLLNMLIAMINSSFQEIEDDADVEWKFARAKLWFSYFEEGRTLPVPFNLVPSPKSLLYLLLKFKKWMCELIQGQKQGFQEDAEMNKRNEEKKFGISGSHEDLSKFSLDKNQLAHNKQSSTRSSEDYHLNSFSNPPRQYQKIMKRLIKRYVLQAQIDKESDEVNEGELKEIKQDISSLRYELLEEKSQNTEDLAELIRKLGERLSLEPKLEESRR

Test [11] has the same target. The experiment in a line: activation of mouse TRPC6 channel, confirmation, selectivity assay for TRPC4 activator project, cell-based, HEK293, membrane potential dye, duplicate (AID 434950;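 active = membrane potential signal rise above negative control mean plus 3 SD in both duplicates, also active in the earlier TRPC4 screen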). Particulars: HEK293 TRPC6, membrane potential fluorescence, at 10 µM; hits give high values.
Test [12] shares this target. Kind of test: TRPC6 potentiation by TRPC4 potentiator hits, confirmation, selectivity assay for TRPC4 potentiator project, HEK293 cells, membrane potential dye, duplicate (AID 434952;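 active = compound raising the membrane signal above positive-control mean plus 3 SD in both repeats, and a primary screen hit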). The conditions noted are these: HEK293 TRPC6, membrane potential dye fluorescence, at 10 µM, maximal acetylcholine added after compound; hits give high values.
The target in test [13] is Short transient receptor potential channel 4 (Mus musculus) (UniProt Q9QUQ5). Kind of test: calcium flux activators in TRPC4/5HT1a cells, counter-screen for TRPC4 activator project, cell-based, second counter screen, HEK293 TRPC4/5HT1a, Fluo-4 (AID 434977;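 active = calcium signal rise above buffer-control mean plus 5 SD in both duplicates, and also a hit in the primary screen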). Particulars: Fluo-4 calcium flux, at 10 µM; hits give high values.
The nature of test [14]: calcium flux inhibitors in TRPC4/5HT1a cells, confirmation, counter-screen for TRPC4 inhibitor project, cell-based, second counter screen, HEK293 TRPC4/5HT1a, Fluo-4 (AID 434978;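 active = primary screen active whose calcium signal fell more than 3 SD beyond the full-serotonin control mean in both duplicate plates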;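 note: serotonin given first at submaximal then at maximal dose after compound preincubation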). The conditions noted are these: Fluo-4 calcium flux, at 10 µM, serotonin added to trigger calcium flux; hits give high values.
Test [15] deals with TRPC4 (mouse), co-expressed with 5HT1a in HEK293. The experiment in a line: calcium flux potentiators in TRPC4/5HT1a cells, confirmation, counter-screen for TRPC4 potentiator project, cell-based, second counter screen, HEK293 TRPC4/5HT1a, Fluo-4 (AID 434979;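 active = signal rise over 3 SD above mean of control wells given weak agonist, in both repeats and first screen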). The conditions noted are these: Fluo-4 calcium flux, at 10 µM, serotonin added at its EC20 dose; hits give high values.
Test [16] can be described thus: calcium flux activation in mu-opioid HEK293 cells, confirmation, counter-screen for TRPC4 activator project, cell-based, HEK293 mu-opioid receptor line (AID 449723;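 active = hit in primary screen, with calcium signal over 5 SD above buffer well mean in both duplicates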;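 note: counter screen cells carry the mu-opioid receptor alone and lack TRPC4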). The conditions noted are these: Fluo-4 calcium fluorescence, at 10 µM; hits give high values.
Test [17] can be described thus: calcium flux enhancement in mu-opioid HEK293 cells, confirmation, counter-screen for TRPC4 allosteric potentiator project, cell-based, HEK293 mu-opioid receptor line (AID 449724;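 active = calcium signal rise more than 3 SD above the low-dose agonist control mean, in both duplicate plates and the primary screen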;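 note: HEK293 cells carrying mu-opioid receptor only with no TRPC4 channel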). The conditions noted are these: Fluo-4 calcium flux, at 10 µM, compound added before EC20 DAMGO stimulus; hits give high values.

For some of these results: Entries with a potency or affinity are not part of this list. The source made the active and inactive calls.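 Rule for the calls, unless noted: active = calcium signal ratio cut to more than 3 SD under the fully stimulated control mean yet still positive, in both repeats and the primary screen; inactive = the rest.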

For the compound `Cc1c(C(=O)NCCc2ccccc2)oc2ccccc12`, the result in test [1], in [2], in test [3], in test [5], in test [6] and in test [7] was inactive. Further, the outcome in test [8], in test [9], in test [10], in [11], in test [12] and in test [13] was inactive. For the same compound, the result in test [14], in test [16] and in test [17] was inactive. The potentiation in test [4] is 61% (active); in test [15] it was 45.7% (active).
For `CCCn1c(N2CCN(S(=O)(=O)Cc3ccccc3)CC2)nc2ccccc21`, the outcome in test [1], in test [2], in test [3], in test [5], in test [6] and in [7] was inactive. In addition, the result in test [8], in [9], in test [10], in test [11], in test [12] and in test [13] was inactive. Also, the outcome in test [14], in [16] and in [17] was inactive. Also, the potentiation is 11% (active) in test [4] and 22.3% (active) in test [15].
For the compound `CCN(CC)CCCNC(=S)N1CCN(c2nc3ccccc3n2CC)CC1`, the outcome in test [1], in test [2], in [3], in [4], in [5] and in [6] was inactive. Further, the outcome in test [7], in test [8], in test [9], in [10], in [11] and in test [12] was inactive. For the same compound, the outcome in test [13], in test [14], in test [16] and in test [17] was inactive. Further, in test [15], the potentiation is 17.1% (active).
As to `CCOC(=O)c1ccc(N=C2C(=S)N(c3ccc(C(=O)OCC)cc3)C(=N)N2/N=C/c2ccccc2)cc1`, the result in test [1], in [2], in test [3], in test [4], in [5] and in test [6] was inactive. Further, the result in [7], in test [8], in test [9], in test [10], in test [11] and in [12] was inactive. Besides, the outcome in test [13], in test [14], in test [15], in test [16] and in [17] was inactive.
For `CCOC(=O)CSc1nc2ccccc2c(=O)n1C1CCCC1`, the outcome in test [1], in test [2], in [3], in test [4], in test [5] and in test [6] was inactive. Moreover, the result in test [7], in test [8], in [9], in [10], in test [11] and in test [12] was inactive. Also, the result in test [13], in test [14], in test [15], in test [16] and in test [17] was inactive.
Turning to `CCn1c2ccccc2c2cc(NC(=O)CN3CCCC3)ccc21`, the result in [1], in test [2], in test [3], in test [5], in test [6] and in test [7] was inactive. For the same compound, the outcome in test [8], in test [9], in test [10], in test [11], in test [12] and in [13] was inactive. For the same compound, the result in test [14], in test [16] and in [17] was inactive. Moreover, the potentiation in test [4] was 33% (active); in test [15], 11.8% (active).
In the case of `CCc1ccc(OCc2ccc(C(=O)NCc3ccccn3)o2)cc1`, the outcome in test [1], in test [2], in test [3], in test [5], in test [6] and in test [7] was inactive. In addition, the outcome in [8], in test [9], in [10], in test [11], in [12] and in [13] was inactive. Also, the result in test [14], in test [15], in [16] and in test [17] was inactive. Further, the potentiation in test [4] was 19% (active).
Regarding `COc1ccc(S(=O)(=O)N2CCCCCC2)cc1C(=O)N(C)Cc1ccc(Cl)cc1Cl`, the outcome in test [1], in test [2], in [3], in test [5], in test [6] and in test [7] was inactive. Moreover, the outcome in [8], in test [9], in test [10], in [11], in test [12] and in test [13] was inactive. In addition, the outcome in test [14] and in test [16] was inactive. The potentiation was 46% (active) in [4] and 14.4% (active) in test [15]. Moreover, the activation in [17] was 2180% (active).
With `CCN1C(=O)/C(=C/C=C2\N(CC)c3cc(S(=O)(=O)N(C)C)ccc3N2c2ccccc2)SC1=S`, the result in test [1], in test [2], in test [3], in test [5], in test [6] and in test [7] was inactive. The result in [8], in test [9], in [10], in [11], in test [12] and in [13] was inactive. In addition, the outcome in test [14] and in test [16] was inactive. The potentiation in [4] is 13% (active); in test [15], 24.9% (active). The activation in [17] was 996% (active).
With `CCOc1cc(/C=C2\CN(CC)C/C(=C\c3ccc(O)c(OCC)c3)C2=O)ccc1O`, the result in [1], in test [2], in [3], in [4], in test [5] and in test [6] was inactive. In addition, the result in [7], in test [8], in test [9], in test [10], in [11] and in test [12] was inactive. The outcome in [13], in test [14], in test [15], in test [16] and in [17] was inactive.
As for `COc1ccc(Br)cc1CN1CCC(N2CCCC2)CC1`, the outcome in test [1], in test [2], in test [3], in test [4], in [5] and in [6] was inactive. For the same compound, the outcome in test [7], in [8], in [9], in test [10], in [11] and in test [12] was inactive. For the same compound, the outcome in [13], in test [14], in [16] and in test [17] was inactive. Further, the potentiation in test [15] is 13.5% (active).
Turning to `Clc1ccc(OCCn2ccnc2)c(Br)c1`, the outcome in test [1], in test [2], in test [3], in [5], in test [6] and in [7] was inactive. The outcome in test [8], in [9], in test [10], in test [11], in test [12] and in test [13] was inactive. For the same compound, the result in test [14], in test [16] and in [17] was inactive. For the same compound, the potentiation in test [4] was 13% (active); in test [15], 12.6% (active).
For `COc1ccc2c(c1)c1ncn(CCN3CCCC3)c(=O)c1n2C`, the result in test [1], in [2], in [4], in [5], in test [6] and in test [7] was inactive. The result in test [8], in test [9], in test [10], in test [11], in test [12] and in test [13] was inactive. Moreover, the outcome in test [14], in test [16] and in test [17] was inactive. For the same compound, the potentiation was 13% (active) in test [3] and 12.8% (active) in test [15].
As for `Cc1c(N2C(=O)/C(=C\C3CC=CCC3)SC2=S)c(=O)n(-c2ccccc2)n1C` (stereo not drawn), the result in [1], in test [2], in test [3], in test [4], in [5] and in [6] was inactive. The result in [7], in test [8], in test [9], in [10], in [11] and in test [12] was inactive. The outcome in test [13], in test [14], in test [15], in test [16] and in [17] was inactive.

Source of the values: PubChem BioAssay.
